What all share (test): yeast three-hybrid, YBZ-1, SC-Leu-His + 0.5 mM 3-AT, 4 days
Holding throughout (conditions): tags: N-Gal4 AD-HA kept; label: inside an RPR1-promoter hybrid RNA with tandem MS2 sites; ssRNA

Assay [1] concerns the target PUM1 PUF domain R5-KNG (Homo sapiens, UniProt Q14671 828-1176, C1007K;R1008N;Q1011G). The gist of the method: (§1)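 Matching RNA elements and Pumilio-1 PUF domain libraries, randomized at the three base-contacting residues of every repeat, were co-expressed from a centromeric plasmid in strain YBZ-1 (LexA–MS2 coat fusion, HIS3 reporter). The repeat regions were PCR-amplified and Illumina-sequenced from cells grown four days on SC-Leu (input) or SC-Leu-His + 0.5 mM 3-AT (selection). The interaction score is the log change in variant frequency from input to selection. It is computed in log2, with a pseudocount of 1 for absent variants.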

For assay [2], the target named is PUM1 PUF domain R5-NDI (Homo sapiens, UniProt Q14671 828-1176, C1007N;R1008D;Q1011I). The gist of the method:
as §1

The target in assay [3] is PUM1 PUF domain R5-KYF (Homo sapiens, UniProt Q14671 828-1176, C1007K;R1008Y;Q1011F). A digest of the protocol: as §1
Assay [4] has as its target PUM1 PUF domain R5-SNR (Homo sapiens, UniProt Q14671 828-1176, C1007S;R1008N;Q1011R). The gist of the method:
as §1

Assay [5] has as its target PUM1 PUF domain R5-DQR (Homo sapiens, UniProt Q14671 828-1176, C1007D;R1008Q;Q1011R). A digest of the protocol:
as §1

Assay [6] has as its target PUM1 PUF domain R4-EFG (Homo sapiens, UniProt Q14671 828-1176, N971E;H972F;Q975G). The gist of the method: as §1
Assay [7] addresses PUM1 PUF domain R3-SRG (Homo sapiens, UniProt Q14671 828-1176, C935S;Q939G). A digest of the protocol:
as §1

Assay [8] addresses PUM1 PUF domain R3-LCR (Homo sapiens, UniProt Q14671 828-1176, C935L;R936C;Q939R). A digest of the protocol:
as §1

Assay [9] deals with PUM1 PUF domain R3-ARC (Homo sapiens, UniProt Q14671 828-1176, C935A;Q939C). The gist of the method:
as §1

Assay [10] deals with PUM1 PUF domain R8-QWN (Homo sapiens, UniProt Q14671 828-1176, N1122Q;Y1123W;Q1126N). A digest of the protocol:
as §1

For assay [11], the target named is PUM1 PUF domain R5-KQG (Homo sapiens, UniProt Q14671 828-1176, C1007K;R1008Q;Q1011G). The gist of the method:
as §1

Assay [12] has as its target T1, PUM1 PUF domain R6-VFT (Homo sapiens, UniProt Q14671 828-1176, N1043V;Y1044F;Q1047T).
T1 sequence: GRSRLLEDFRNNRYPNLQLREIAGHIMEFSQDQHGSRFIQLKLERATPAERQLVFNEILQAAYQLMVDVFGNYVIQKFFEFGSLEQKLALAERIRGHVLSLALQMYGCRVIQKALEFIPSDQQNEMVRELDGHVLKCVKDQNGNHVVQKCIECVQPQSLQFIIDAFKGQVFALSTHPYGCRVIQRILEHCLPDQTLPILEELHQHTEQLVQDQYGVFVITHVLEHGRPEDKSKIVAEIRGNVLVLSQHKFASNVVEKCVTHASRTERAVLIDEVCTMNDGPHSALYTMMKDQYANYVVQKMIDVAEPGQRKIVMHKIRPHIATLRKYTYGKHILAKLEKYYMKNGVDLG
The gist of the method: as §1

The target of assay [13] is T2, PUM1 PUF domain R6-TYE (Homo sapiens, UniProt Q14671 828-1176, N1043T;Q1047E).
T2 sequence: T1 sequence with V216T, F217Y, T220E
The gist of the method:
as §1

Assay [14] deals with T3, PUM1 PUF domain R6-TWL (Homo sapiens, UniProt Q14671 828-1176, N1043T;Y1044W;Q1047L).
T3 sequence: T1 sequence with V216T, F217W, T220L
The gist of the method:
as §1

Assay [15] concerns the target PUM1 PUF domain R1-GRS (Homo sapiens, UniProt Q14671 828-1176, S863G;Q867S). A digest of the protocol: as §1
The target in assay [16] is PUM1 PUF domain R7-KWH (Homo sapiens, UniProt Q14671 828-1176, S1079K;N1080W;E1083H). The gist of the method:
as §1

The target in assay [17] is PUM1 PUF domain R5-TQG (Homo sapiens, UniProt Q14671 828-1176, C1007T;R1008Q;Q1011G). A digest of the protocol:
as §1

Assay [18] has as its target PUM1 PUF domain R8-LWK (Homo sapiens, UniProt Q14671 828-1176, N1122L;Y1123W;Q1126K). The gist of the method: as §1
Assay [19] addresses PUM1 PUF domain R3-RIK (Homo sapiens, UniProt Q14671 828-1176, C935R;R936I;Q939K). A digest of the protocol: as §1
In assay [20] the target is PUM1 PUF domain R3-RQL (Homo sapiens, UniProt Q14671 828-1176, C935R;R936Q;Q939L). The gist of the method: as §1

Our source for the binding signal values is PMC8384837, “Expanding the binding specificity for RNA recognition by a PUF domain”.

Residue numbers refer to the chain shown, from its start.

On to “GGCUAGAACUAGUGGAUCCCCCGGCGCCCGGCGGCUCGAGCCCGGGUAAGUGUUAAUAGUCUGCAUGCCGCCGGGCGCCAUGCCUGCAGGUCGACUCUAGAAAACAUG”, for which the binding signal is 4.33 log2 enrichment (interaction score) in assay [1]; 3.04 log2 enrichment (interaction score) in assay [2]; 3.92 log2 enrichment (interaction score) in [3]; 4.01 log2 enrichment (interaction score) in assay [4]; 1.66 log2 enrichment (interaction score) in assay [5].

Consider “GGCUAGAACUAGUGGAUCCCCCGGCGCCCGGCGGCUCGAGCCCGGGUAAGUGUAUAUAGUCUGCAUGCCGCCGGGCGCCAUGCCUGCAGGUCGACUCUAGAAAACAUG”, for which, in assay [6], the binding signal was 1.18 log2 enrichment (interaction score).

“GGCUAGAACUAGUGGAUCCCCCGGCGCCCGGCGGCUCGAGCCCGGGUAAGUGUAAGUAGUCUGCAUGCCGCCGGGCGCCAUGCCUGCAGGUCGACUCUAGAAAACAUG”: the binding signal was 2.65 log2 enrichment (interaction score) in assay [7], 3.54 log2 enrichment (interaction score) in assay [8] and 0.43 log2 enrichment (interaction score) in [9].

With “GGCUAGAACUAGUGGAUCCCCCGGCGCCCGGCGGCUCGAGCCCGGGUAAGCGUAAAUAGUCUGCAUGCCGCCGGGCGCCAUGCCUGCAGGUCGACUCUAGAAAACAUG”, in [10], the binding signal is 3.25 log2 enrichment (interaction score).

“GGCUAGAACUAGUGGAUCCCCCGGCGCCCGGCGGCUCGAGCCCGGGUAAGUGUCAAUAGUCUGCAUGCCGCCGGGCGCCAUGCCUGCAGGUCGACUCUAGAAAACAUG”: the binding signal was 2.59 log2 enrichment (interaction score) in [1], 3.41 log2 enrichment (interaction score) in assay [11], 6.17 log2 enrichment (interaction score) in assay [4] and 3.91 log2 enrichment (interaction score) in [5].

Consider “GGCUAGAACUAGUGGAUCCCCCGGCGCCCGGCGGCUCGAGCCCGGGUAAGUGAAAAUAGUCUGCAUGCCGCCGGGCGCCAUGCCUGCAGGUCGACUCUAGAAAACAUG”, for which the binding signal in assay [12] was 6.61 log2 enrichment (interaction score); in [13], 3.51 log2 enrichment (interaction score); in assay [14], 5.21 log2 enrichment (interaction score).

Regarding “GGCUAGAACUAGUGGAUCCCCCGGCGCCCGGCGGCUCGAGCCCGGGUAAGUGUAAAUCGUCUGCAUGCCGCCGGGCGCCAUGCCUGCAGGUCGACUCUAGAAAACAUG”, the binding signal in [15] is 2.75 log2 enrichment (interaction score).

On to “GGCUAGAACUAGUGGAUCCCCCGGCGCCCGGCGGCUCGAGCCCGGGUAAGUAUAAAUAGUCUGCAUGCCGCCGGGCGCCAUGCCUGCAGGUCGACUCUAGAAAACAUG”, for which the binding signal in assay [16] was 2.68 log2 enrichment (interaction score).

“GGCUAGAACUAGUGGAUCCCCCGGCGCCCGGCGGCUCGAGCCCGGGUAAGUCUAAAUAGUCUGCAUGCCGCCGGGCGCCAUGCCUGCAGGUCGACUCUAGAAAACAUG”: in assay [16], the binding signal was 5.07 log2 enrichment (interaction score).

Take “GGCUAGAACUAGUGGAUCCCCCGGCGCCCGGCGGCUCGAGCCCGGGUAAGUGUAAAUAGUCUGCAUGCCGCCGGGCGCCAUGCCUGCAGGUCGACUCUAGAAAACAUG”: the binding signal in [7] is 4.45 log2 enrichment (interaction score); in [12], 2.21 log2 enrichment (interaction score); in assay [17] it was 0.76 log2 enrichment (interaction score); in assay [6], 3.99 log2 enrichment (interaction score); in [18], 4.16 log2 enrichment (interaction score); in assay [14], 0.99 log2 enrichment (interaction score). Besides, the binding signal in assay [9] is 3.8 log2 enrichment (interaction score).

“GGCUAGAACUAGUGGAUCCCCCGGCGCCCGGCGGCUCGAGCCCGGGUAAGUGUGAAUAGUCUGCAUGCCGCCGGGCGCCAUGCCUGCAGGUCGACUCUAGAAAACAUG”: in assay [17], the binding signal was 2.63 log2 enrichment (interaction score).

On to “GGCUAGAACUAGUGGAUCCCCCGGCGCCCGGCGGCUCGAGCCCGGGUAAGUGUAAUUAGUCUGCAUGCCGCCGGGCGCCAUGCCUGCAGGUCGACUCUAGAAAACAUG”, for which the binding signal in assay [19] was 2.73 log2 enrichment (interaction score); in [20], 3.54 log2 enrichment (interaction score); in assay [8] it was 1.28 log2 enrichment (interaction score); in assay [9], 1.82 log2 enrichment (interaction score).
